Assay [1] deals with T1, Serine/threonine-protein kinase TBK1 (Homo sapiens) (UniProt Q9UHD2).
T1 sequence (whole entry): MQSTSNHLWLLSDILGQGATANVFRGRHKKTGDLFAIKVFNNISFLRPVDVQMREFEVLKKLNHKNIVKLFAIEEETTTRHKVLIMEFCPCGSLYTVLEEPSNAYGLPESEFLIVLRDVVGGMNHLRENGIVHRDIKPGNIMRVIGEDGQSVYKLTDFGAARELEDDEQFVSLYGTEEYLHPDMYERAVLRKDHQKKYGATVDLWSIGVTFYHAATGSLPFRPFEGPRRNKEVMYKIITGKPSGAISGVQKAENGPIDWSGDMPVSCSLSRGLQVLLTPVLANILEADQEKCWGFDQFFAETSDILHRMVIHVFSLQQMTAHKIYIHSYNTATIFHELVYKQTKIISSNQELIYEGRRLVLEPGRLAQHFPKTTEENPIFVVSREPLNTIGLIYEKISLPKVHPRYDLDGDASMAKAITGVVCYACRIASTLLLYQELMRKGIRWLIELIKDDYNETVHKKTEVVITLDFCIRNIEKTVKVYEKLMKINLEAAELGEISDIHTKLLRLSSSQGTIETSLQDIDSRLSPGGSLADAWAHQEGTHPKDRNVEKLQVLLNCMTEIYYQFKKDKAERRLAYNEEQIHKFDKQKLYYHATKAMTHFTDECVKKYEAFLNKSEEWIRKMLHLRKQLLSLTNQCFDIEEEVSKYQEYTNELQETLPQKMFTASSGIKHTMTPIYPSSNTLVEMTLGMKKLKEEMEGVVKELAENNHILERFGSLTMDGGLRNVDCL
The following applies: at 10 µM.

Assay [2] concerns the target T2, TGF-beta receptor type-1 (Homo sapiens) (UniProt P36897).
T2 sequence (whole entry): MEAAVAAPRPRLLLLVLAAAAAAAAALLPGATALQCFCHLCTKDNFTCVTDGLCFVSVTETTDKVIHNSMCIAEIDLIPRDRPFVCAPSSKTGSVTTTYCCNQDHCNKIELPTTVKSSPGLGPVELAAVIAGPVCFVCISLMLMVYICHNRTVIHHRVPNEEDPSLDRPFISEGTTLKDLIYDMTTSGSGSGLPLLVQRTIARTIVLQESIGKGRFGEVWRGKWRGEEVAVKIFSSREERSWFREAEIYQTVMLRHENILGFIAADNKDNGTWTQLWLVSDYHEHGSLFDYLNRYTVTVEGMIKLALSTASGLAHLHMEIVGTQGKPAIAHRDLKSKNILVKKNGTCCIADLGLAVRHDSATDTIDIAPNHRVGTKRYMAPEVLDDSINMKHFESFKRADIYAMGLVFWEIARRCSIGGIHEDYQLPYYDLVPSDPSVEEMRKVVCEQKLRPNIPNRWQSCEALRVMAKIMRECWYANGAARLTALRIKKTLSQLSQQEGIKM
The following applies: at 1 µM.

Assay [3] addresses T2, TGF-beta receptor type-1 (Homo sapiens). The settings on record: at 10 µM.
Assay [4] deals with Insulin-like growth factor 1 receptor (Homo sapiens) (UniProt P08069). The following applies: at 1 µM.
The target is the same in assay [5]. The following applies: at 10 µM.
Assay [6] addresses T3, Inhibitor of nuclear factor kappa-B kinase subunit alpha (Homo sapiens) (UniProt O15111).
T3 sequence (whole entry): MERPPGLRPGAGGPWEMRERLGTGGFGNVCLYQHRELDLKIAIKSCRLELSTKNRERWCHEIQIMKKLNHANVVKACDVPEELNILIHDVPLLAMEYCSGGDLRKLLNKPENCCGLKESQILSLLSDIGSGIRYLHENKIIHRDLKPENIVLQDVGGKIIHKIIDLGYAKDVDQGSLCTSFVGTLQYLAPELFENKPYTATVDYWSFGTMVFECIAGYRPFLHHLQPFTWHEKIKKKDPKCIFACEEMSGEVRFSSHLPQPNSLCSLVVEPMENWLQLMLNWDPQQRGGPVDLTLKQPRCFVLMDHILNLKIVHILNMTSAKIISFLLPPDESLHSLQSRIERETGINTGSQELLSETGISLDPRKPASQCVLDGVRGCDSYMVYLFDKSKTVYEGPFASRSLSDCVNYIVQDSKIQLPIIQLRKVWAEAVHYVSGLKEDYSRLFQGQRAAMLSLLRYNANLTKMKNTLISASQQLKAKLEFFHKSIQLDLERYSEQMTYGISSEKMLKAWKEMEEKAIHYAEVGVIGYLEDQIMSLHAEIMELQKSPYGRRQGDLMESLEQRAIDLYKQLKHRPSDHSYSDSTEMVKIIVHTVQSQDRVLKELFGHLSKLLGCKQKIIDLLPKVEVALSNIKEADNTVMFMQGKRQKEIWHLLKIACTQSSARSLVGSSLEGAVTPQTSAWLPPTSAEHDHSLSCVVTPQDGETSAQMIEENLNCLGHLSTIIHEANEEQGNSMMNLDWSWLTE
The settings on record: at 1 µM.

Assay [7] deals with T3, Inhibitor of nuclear factor kappa-B kinase subunit alpha (Homo sapiens). The settings on record: at 10 µM.
Assay [8] deals with T4, Inhibitor of nuclear factor kappa-B kinase subunit beta (Homo sapiens) (UniProt O14920).
T4 sequence (whole entry): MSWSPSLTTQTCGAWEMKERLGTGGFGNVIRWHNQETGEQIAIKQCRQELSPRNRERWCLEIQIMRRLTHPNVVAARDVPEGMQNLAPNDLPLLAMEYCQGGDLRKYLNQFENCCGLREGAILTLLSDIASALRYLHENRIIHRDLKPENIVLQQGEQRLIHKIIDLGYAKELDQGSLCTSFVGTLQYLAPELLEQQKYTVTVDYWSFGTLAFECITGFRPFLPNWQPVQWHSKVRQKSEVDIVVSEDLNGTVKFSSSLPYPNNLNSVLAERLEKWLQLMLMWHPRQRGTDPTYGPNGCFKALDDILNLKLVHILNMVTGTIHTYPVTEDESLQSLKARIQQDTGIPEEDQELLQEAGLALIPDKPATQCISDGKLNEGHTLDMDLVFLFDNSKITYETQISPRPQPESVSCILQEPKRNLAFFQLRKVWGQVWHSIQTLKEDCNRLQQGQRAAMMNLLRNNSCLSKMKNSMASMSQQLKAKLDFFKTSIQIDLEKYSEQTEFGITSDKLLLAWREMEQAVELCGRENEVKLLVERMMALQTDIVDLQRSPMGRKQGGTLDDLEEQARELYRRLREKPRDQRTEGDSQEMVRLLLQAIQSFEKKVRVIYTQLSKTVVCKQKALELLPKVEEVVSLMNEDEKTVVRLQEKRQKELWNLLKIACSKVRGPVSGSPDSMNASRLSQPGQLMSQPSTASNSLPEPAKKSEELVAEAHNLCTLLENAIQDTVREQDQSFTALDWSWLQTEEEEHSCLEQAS
The settings on record: at 1 µM.

Assay [9] addresses T4, Inhibitor of nuclear factor kappa-B kinase subunit beta (Homo sapiens). The settings on record: at 10 µM.
Assay [10] addresses Insulin receptor (Homo sapiens) (UniProt P06213). The following applies: at 1 µM.

Insulin-like growth factor 1 receptor (Homo sapiens), sequence (P08069 31-736 limits assumed): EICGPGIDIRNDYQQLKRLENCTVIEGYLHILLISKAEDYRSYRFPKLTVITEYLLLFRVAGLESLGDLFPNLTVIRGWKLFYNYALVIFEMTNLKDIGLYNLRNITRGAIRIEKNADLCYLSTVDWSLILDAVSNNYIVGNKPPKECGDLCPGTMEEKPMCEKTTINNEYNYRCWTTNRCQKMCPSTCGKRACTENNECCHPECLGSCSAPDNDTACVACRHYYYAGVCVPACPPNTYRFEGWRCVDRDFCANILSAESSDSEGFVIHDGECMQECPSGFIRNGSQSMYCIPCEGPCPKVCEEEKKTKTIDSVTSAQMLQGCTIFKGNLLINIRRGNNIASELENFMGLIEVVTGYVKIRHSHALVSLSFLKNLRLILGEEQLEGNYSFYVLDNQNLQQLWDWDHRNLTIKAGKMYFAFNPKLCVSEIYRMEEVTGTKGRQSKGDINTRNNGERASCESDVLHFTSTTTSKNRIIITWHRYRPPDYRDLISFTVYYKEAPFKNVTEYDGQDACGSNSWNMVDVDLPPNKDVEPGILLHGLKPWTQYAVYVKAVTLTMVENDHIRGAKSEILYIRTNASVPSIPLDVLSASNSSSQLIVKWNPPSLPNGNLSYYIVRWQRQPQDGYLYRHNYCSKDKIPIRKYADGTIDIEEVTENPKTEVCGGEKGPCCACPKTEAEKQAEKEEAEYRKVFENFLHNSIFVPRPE
Insulin-like growth factor 1 receptor (Homo sapiens), sequence (P08069 741-1367 limits assumed): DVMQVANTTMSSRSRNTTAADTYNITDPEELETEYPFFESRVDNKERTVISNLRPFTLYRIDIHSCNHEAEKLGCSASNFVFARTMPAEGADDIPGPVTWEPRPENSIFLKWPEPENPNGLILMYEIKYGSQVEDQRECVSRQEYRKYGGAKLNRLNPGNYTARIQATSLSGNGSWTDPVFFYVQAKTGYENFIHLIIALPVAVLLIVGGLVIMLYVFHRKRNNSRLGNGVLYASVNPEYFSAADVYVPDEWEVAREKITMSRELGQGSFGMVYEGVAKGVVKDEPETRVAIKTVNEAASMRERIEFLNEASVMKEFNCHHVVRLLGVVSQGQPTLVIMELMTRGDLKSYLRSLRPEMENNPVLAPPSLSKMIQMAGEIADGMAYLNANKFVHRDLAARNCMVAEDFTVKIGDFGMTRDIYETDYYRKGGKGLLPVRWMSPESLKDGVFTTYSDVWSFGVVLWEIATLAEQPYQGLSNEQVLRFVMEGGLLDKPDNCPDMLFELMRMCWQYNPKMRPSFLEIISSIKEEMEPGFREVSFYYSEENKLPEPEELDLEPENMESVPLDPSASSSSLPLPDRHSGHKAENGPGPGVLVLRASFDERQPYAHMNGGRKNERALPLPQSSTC
Insulin receptor (Homo sapiens), sequence (P06213 28-758 limits assumed): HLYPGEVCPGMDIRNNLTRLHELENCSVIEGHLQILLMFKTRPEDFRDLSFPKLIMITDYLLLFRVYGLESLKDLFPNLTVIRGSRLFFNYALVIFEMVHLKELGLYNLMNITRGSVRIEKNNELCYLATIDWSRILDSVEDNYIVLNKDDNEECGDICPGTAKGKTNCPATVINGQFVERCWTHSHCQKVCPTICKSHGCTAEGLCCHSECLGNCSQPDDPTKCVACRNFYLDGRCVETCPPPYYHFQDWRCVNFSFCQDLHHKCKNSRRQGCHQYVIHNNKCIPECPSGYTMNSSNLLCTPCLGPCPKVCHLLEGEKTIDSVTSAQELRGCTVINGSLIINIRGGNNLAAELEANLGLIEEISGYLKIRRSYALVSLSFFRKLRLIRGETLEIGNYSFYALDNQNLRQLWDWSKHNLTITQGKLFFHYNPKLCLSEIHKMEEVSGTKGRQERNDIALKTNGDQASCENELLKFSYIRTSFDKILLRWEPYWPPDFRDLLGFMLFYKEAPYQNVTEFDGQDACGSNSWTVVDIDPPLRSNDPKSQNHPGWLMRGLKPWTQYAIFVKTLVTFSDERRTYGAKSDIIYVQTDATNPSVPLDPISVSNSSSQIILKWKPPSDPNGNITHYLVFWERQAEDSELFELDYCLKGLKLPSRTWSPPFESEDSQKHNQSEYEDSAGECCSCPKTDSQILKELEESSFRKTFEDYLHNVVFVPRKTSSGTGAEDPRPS
Insulin receptor (Homo sapiens), sequence (P06213 763-1382 limits assumed): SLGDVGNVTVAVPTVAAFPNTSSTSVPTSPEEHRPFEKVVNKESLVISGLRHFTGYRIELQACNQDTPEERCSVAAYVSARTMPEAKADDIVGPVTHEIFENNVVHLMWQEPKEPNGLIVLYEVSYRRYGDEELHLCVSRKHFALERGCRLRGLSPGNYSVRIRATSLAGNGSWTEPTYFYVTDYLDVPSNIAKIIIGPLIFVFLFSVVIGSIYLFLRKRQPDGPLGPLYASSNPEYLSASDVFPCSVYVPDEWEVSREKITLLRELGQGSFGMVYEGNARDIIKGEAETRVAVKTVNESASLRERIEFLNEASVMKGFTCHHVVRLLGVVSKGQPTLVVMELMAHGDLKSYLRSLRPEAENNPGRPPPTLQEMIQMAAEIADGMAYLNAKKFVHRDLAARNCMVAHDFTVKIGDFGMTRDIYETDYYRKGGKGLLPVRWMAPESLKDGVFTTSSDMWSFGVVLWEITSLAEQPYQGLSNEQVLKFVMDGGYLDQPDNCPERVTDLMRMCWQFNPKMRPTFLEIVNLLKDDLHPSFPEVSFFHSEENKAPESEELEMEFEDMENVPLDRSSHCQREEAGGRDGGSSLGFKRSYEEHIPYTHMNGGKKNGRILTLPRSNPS

Turning to `Cn1cnc2cc3c(Nc4cccc(Br)c4)ncnc3cc21`, the residual activity in [1] worked out at 63%; in assay [2], 86%; in assay [3] it was 85%; in assay [4], 109%; in [5], 90%; in [6], 92%. For the same compound, the residual activity in assay [7] worked out at 104%; in assay [8], 95%; in assay [9], 94%; in assay [10], 102%.

(Values after ChEMBL document CHEMBL2218924, “A broad activity screen in support of a chemogenomic map for kinase signalling research and drug discovery” (Biochem J, 2013).)
